Bioassay records as filed in PubChem.
Only a selection was taken, and hits are over-represented in it overall.
TDP1 cell CPT: DT40-hTDP1 cell growth loss with CPT | chicken DT40 Tdp1-/-;hTDP1 cells + 20 nM CPT, ATP luminescence, 48 h | Potency, µM (titrated, usually from 46.2 µM), for the others: at the highest dose activity change, negative = growth inhibition, most hits filed as inhibitors | actives 12% (n = 420,000) | AID 686979; also: potency is read from the fitted curve at half-maximal effect; nearly all actives have a fitted effect of over 55% in size
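Chicken DT40 Tdp1-/- cells complemented with human TDP1, 400 cells/well, exposed to compounds plus 20 nM camptothecin for at least 48 h at 37 C; viability read as ATP content by CellTiter-Glo luminescence.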
12-LOX inh: blocks human arachidonate 12S-lipoxygenase | P18054 | purified 12hLO, xylenol orange hydroperoxide absorbance | Potency, µM (top dose mostly 108 µM), inactives show at the highest dose activity change, negative = inhibition, actives largely listed as inhibitors | actives 1.1% (n = 580,000) | AID 1671190; also: potency is read from the fitted curve at half-maximal effect
Target sequence (P18054 whole entry, looked up): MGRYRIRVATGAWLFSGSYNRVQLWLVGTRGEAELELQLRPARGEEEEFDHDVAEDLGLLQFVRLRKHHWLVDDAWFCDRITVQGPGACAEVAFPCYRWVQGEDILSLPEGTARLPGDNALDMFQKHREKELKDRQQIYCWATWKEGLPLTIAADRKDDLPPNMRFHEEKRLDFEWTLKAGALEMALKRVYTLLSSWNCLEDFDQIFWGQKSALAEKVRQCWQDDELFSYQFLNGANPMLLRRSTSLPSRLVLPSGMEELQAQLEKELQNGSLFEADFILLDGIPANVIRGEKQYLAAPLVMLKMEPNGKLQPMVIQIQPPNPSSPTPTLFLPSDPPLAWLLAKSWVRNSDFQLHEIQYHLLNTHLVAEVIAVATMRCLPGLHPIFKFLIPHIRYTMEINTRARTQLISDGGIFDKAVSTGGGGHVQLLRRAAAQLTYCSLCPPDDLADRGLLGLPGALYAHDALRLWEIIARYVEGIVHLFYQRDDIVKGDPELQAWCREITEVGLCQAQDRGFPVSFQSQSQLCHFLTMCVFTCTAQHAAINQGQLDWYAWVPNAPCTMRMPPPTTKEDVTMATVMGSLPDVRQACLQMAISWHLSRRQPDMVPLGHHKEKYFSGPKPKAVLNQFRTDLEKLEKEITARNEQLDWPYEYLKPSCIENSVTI
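Purified human 12hLO (150 nM final) in 25 mM Hepes, 0.01% Triton X-100, pH 7.0 was preincubated 15 min at room temperature with compound. Then 40 uM arachidonic acid was added, 30 min. Hydroperoxide was read by Fe-XO absorbance ratio 573/405 nm.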
IL-1B inflam inh: inflammasome signaling inhibition, IL-1 beta readout; THP-1 LPS/ATP IL-1B secretion, AlphaLISA, 16 h; hits give low values; activity change, % at 57.5 µM; actives 4.7% (n = 360,000); AID 743279; in the data active = activity change below about -50%; inconclusive = mostly about -30% to -49%
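Secreted IL-1B measured by AlphaLISA bead assay after 16 h compound exposure of THP-1 cells; compounds (final up to 57.5 uM) added 1 h before LPS (250 ng/mL) and ATP (1.25 mM) stimulation; lower signal means less secretion.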
HT1080 IDH1KD tx: kills HT-1080 cells with IDH1 knockdown; HT-1080 IDH1 knockdown viability, ATP luminescence, 48 h; Potency, µM (highest dose often 46.1 µM), for the others: at the highest dose activity, negative = toxicity, most hits filed as cytotoxic; actives 2% (n = 360,000);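 also: potency is read from the fitted curve at half-maximal effect; 0% = DMSO wells and -100% = cell-free medium wells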
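Assay cells: HT-1080 with IDH1 knockdown, 750 per well, RPMI/5% FBS. Exposure: 48 h at 37 °C following 2 h pre-incubation. Read: CellTiter-Glo luminescence; fitted concentration-response, curve class assigned.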
DT40 TDP1 no CPT: qHTS for Inhibitors of human tyrosyl-DNA phosphodiesterase 1 (TDP1): qHTS in cells in absence of CPT | DT40 Tdp1-/- hTDP1 cells, no CPT, ATP luminescence, 48 h | Potency, µM (series often up to 46.2 µM), inactives show top-dose activity change, negative = growth inhibition, most hits filed as inhibitors | actives 15% (n = 420,000); also: potency is read from the fitted curve at half-maximal effect; nearly all actives have a fitted effect of over 55% in size
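Seeded 400 DT40-hTDP1 cells/well (vehicle DMSO, no 20 nM CPT); pinned compounds; ≥48 hr at 37 °C; CellTiter-Glo luminescence as viability measure.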
HT1080-NT tox: kills 2HG-producing HT-1080-NT fibrosarcoma cells | HT-1080-NT fibrosarcoma viability, CellTiter-Glo ATP luminescence, 48 h | Potency, µM (titrated, usually from 46.1 µM), for the others: at the highest dose activity, negative = less viability, usual class: cytotoxic | actives 1.6% (n = 360,000) | AID 686970;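 also: NT is the 2HG producing partner of a matched IDH1 knockdown line; potency is read from the fitted curve at half-maximal effect; 0% = DMSO-treated cells and -100% = media-only wells without cells; nearly all actives have a fitted effect of over 55% in size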
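Compounds were tested in concentration-response format on HT-1080-NT cells for 48 hours at 37 degrees C. Cell viability came from CellTiter-Glo luminescence; curves were classified by r2, response magnitude and activity.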
Active calls of the source: *; u = inconclusive; x = no result shown; [ ] = dose if it differs, or a comment. Unless noted, calls follow the shape of the dose curve; as a rule, active = well fitted curve in the direction sought with a large enough effect; inconclusive = small, poorly fitted or top-dose-only effect, or another doubt; inactive = no such curve, though single readings can be large; an effect the other way counts as inactive or inconclusive. Unless noted, % is scaled to controls: 0 for no effect and ±100 for the full control effect.

SMILES | TDP1 cell CPT | 12-LOX inh | IL-1B inflam inh | HT1080 IDH1KD tx | DT40 TDP1 no CPT | HT1080-NT tox
COc1ccc(CCNC(=S)Nc2cc(C)ccc2C)cc1 | u | u | -8.2 | -4.1% | u | -5.4%
COC(=O)CC1[C@@]2(C)C[C@]34OC5(C)OC6(C7CC(=O)OC(c8ccoc8)[C@]7(C)CCC6(O5)[C@]13C)C(OC(C)=O)[C@]4(OC(C)=O)C2OC(C)=O (stereo not given in full) | -3.0% | -0.6% | x | x | 1.4% | x
N#Cc1ccccc1OCC1CN(Cc2cccc(C(F)(F)F)c2)C(=O)c2c(ccnc2-c2ccc(OCC(=O)O)cc2)O1 (stereo not given) | x | 12.9% | x | x | x | x
O=C1c2ccccc2NC(c2cccc([N+](=O)[O-])c2)N1O (stereo not given) | 20.6µM* | u | 18.9 | -11.7% | u | u
Cc1nn(Cc2ccccc2)c2sc(C(=O)N3CCN(Cc4ccc5c(c4)OCO5)CC3)cc12 | 16.4µM* | 12.8% | u | u | u | u
O=C(Nc1ccc(N2CCOCC2)cc1)c1ccc(Cl)c(S(=O)(=O)N2CCCC2)c1 | u | 0.0% | 35.1 | u | 20.6µM* | -7.7%
Cc1ccsc1C(=O)OC(C)C(=O)Nc1ccc(Cl)cn1 (stereo not given) | u | 1.7% | -0.3 | -1.9% | 25.9µM* | 9.1%
COc1ccc2c(c1)OCC(CNC(=O)c1cc(-c3ccncc3)n[nH]1)C2 (stereo not given) | x | 19.0% | x | x | x | x
CN(C)S(=O)(=O)c1cccc(N=C2NN=C(c3ccccc3)CS2)c1 | 18.4µM* | -12.1% | -57.4* | u | 7.31µM* | u
CCCCCC(=O)N1CC[C@@H](CC(=O)NCc2ccccc2)[C@@H](CC)C1 | x | 6.0%[176 µM] | x | x | x | x
COc1cccc(/C=N/N=C(\N)c2nonc2N)c1O | 0.0065µM* | 1.2% | -22.1 | -20.8% | 0.92µM* | u
Cc1onc(-c2ccccc2)c1-c1ccnn1C(=O)NC(C)C | -21.5% | 0.0% | -60.3* | 14.5% | u | 22.7%
CC(OC(=O)c1cc[n+]([O-])cc1)C(=O)Nc1ccc(Cl)cn1 (stereo not given) | -7.7% | 0.0% | 24.1 | 6.3% | -10.1% | u
CC(=O)NC12CC3CC(CC(CO[N+](=O)[O-])(C3)C1)C2 | x | -5.4% | x | x | x | x
Cc1ccc(C(NC(=O)Cc2ccccc2C)c2cccnc2)cc1C (stereo not given) | x | -14.8% | x | x | x | x
COc1ccc(/C=C\c2onc(C)c2S(=O)(=O)N2CCC(C(=O)Nc3cccc(Cl)c3)CC2)cc1 | 6.51µM* | u | x | x | 9.2µM* | x
Cc1nn2c(c1-c1cccc3cn[nH]c13)N(C(=O)COc1ccccc1C(N)=O)CCC2 | x | 30.6%[176 µM] | x | x | x | x
CCCCN(CCCC)CCCNC(=O)c1cc(-c2ccc(Cl)s2)nc2ccccc12 | 13µM* | u | x | x | 14.6µM* | x
CCOC(=O)c1ccc(NC(=O)Cn2c(=O)cc(C(F)(F)F)c3c(C)nn(C)c32)cc1 | -12.2% | -9.5% | x | x | 15.8% | x
COc1ccc(NC(=O)CN(C)C(=O)c2cc3c(cc2Cl)N2CCCCCC2=NS3(=O)=O)cc1 | 0.9% | 7.2% | 5.6 | 0.0% | -1.4% | -2.9%
CN(C1=NS(=O)(=O)N=C(N(C)c2ccccc2)O1)c1ccccc1 | u | 1.7% | -102.4* | u | u | u
CCOC(=O)C1CCN(C(=O)CCc2c(C)nc3cc(-c4ccccc4)nn3c2C)CC1 | u | 21.4% | 2.5 | -0.5% | -27.9% | 7.3%
C#CCCc1ccccc1/C=[N+](/C)[O-] | 23.1µM* | -17.6% | 48.7 | -0.8% | u | -5.7%
CC(=O)C1=C(c2ccc(Cl)cc2)N(C(C)=O)n2c(nnc2C2CCCCC2)S1 | 13µM* | u | x | x | u | x
CCCCn1nc(C(=O)Nc2ccccc2CC)c2ccccc2c1=O | x | 6.8% | x | x | x | x
SMILES | TDP1 cell CPT | 12-LOX inh | IL-1B inflam inh | HT1080 IDH1KD tx | DT40 TDP1 no CPT | HT1080-NT tox
O=[N+]([O-])c1ccc(CSC2=NCCN2)cc1 | 20.6µM* | 0.0% | u | 1.2% | 20.6µM* | -1.1%
CC(C)OCCCNC(=O)c1cc(C2CC2)nc2onc(C3CCCN3)c12 (stereo not given) | x | -2.8%[6.33 µM] | x | x | x | x
Cc1cccc(NC(=O)CSc2nc3ccc(NC(=O)c4ccccc4)cc3s2)c1 | 8.2µM* | -3.0% | x | x | 6.51µM* | x
COc1ccc(NC(=O)c2c(NC(=O)c3cccc(C)c3)sc3c2CCC3)cc1 | 8.3% | -9.8% | x | x | 2.6% | x
O=C(NCCc1ccccc1)N(C1CCOCC1)C1CCN(Cc2cccc(F)c2)CC1 | x | 37.9% | x | x | x | x
CCOc1cc(/C=C2\NC(=O)NC2=O)cc(Cl)c1OCC | x | 5.1% | x | x | x | x
O=C(NCc1cccc(Cl)c1)c1ccc(S(=O)(=O)Nc2cccc(C(F)(F)F)c2)cc1 | u | 10.7% | -77.9* | -18.2% | u | -16.2%
CCOc1cc(NS(=O)(=O)c2ccc(OC)cc2)c(OCC)cc1NC(=O)c1ccco1 | 20.6µM* | u | -8.2 | u | 23.1µM* | u
CC(C)=CCOc1ccc2c(=O)c(Oc3ccccc3)c(C)oc2c1 | x | -12.7% | x | x | x | x
Cc1ccc(C)c(Cn2cc(S(=O)(=O)c3ccc(Cl)cc3)c(=O)c3cc(F)ccc32)c1 | u | 4.6% | x | x | 25.9µM* | x
CCn1c(C)c(C)c2cc(C(=O)NCc3ccc(F)cc3)ccc21 | u | -22.9% | x | x | u | x
CC(=O)OC1CC2C(C)(C)C(O)CC[C@@]2(C)C2CC[C@@]3(C)C(c4ccoc4)OC(=O)C4O[C@@]43[C@]12C (stereo not given in full) | u | x | x | x | 18.4µM* | x
